FMDV antiviral – High Throughput Screening for Foot and Mouth Disease Virus Antivirals. FMDV antiviral cell-based qHTS. Potency, µM (top dose mostly 57.9 µM), inactives show at the highest dose activity change, negative = inhibition, usual class: inhibitors. 410,000 compounds, 1.2% hits. AID 1159524, 2015; calls by dose curve; tested in HEK293T cells; note: read-out not given here; potency is the fitted concentration of half-maximal effect; nearly all actives have a fitted effect of over 45% in size
Giardia FBPA inh – qHTS Assay for Inhibitors of Fructose-1,6-bisphosphate Aldolase from Giardia Lamblia | A8B2U2 | purified Giardia FBPA | Potency, µM (series often up to 59.6 µM), without a hit: at the top dose activity, negative = inhibition, most hits filed as inhibitors | 290,000 compounds, 0.71% hits; note: potency is the fitted concentration of half-maximal effect; nearly all actives have a fitted effect of over 55% in size
Target sequence (A8B2U2 whole entry, looked up): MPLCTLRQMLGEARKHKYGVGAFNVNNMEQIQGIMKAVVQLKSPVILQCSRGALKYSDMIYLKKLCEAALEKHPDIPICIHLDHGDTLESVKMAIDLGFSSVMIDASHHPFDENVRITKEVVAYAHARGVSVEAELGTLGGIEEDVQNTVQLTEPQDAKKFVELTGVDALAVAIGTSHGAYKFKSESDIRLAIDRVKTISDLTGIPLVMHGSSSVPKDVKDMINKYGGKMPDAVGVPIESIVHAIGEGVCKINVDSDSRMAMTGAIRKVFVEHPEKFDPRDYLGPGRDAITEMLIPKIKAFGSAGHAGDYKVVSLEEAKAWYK
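Giardia FBPA (40 nM reagent) was preincubated 10 min at RT with compound (up to 57.5 uM final), then substrate plus GAPDH/TPI/NAD/arsenate coupling system with diaphorase/resazurin was added; resorufin fluorescence (525/598 nm) was read after 20 min.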
MARV entry inh – qHTS for inhibitors of binding or entry into cells for Marburg Virus | AID 540276, 2011 | 300,000 compounds, 1.8% hits | Potency, µM (top dose mostly 37.8 µM), inactives show at the top dose activity change, negative = inhibition, actives largely listed as inhibitors | Marburg virus pseudotyped entry inhibition, cell reporter; calls by dose curve; tested in HEK293 cells; note: potency is the fitted concentration of half-maximal effect
HCMV antiviral – qHTS Assay for inhibitors of the human cytomegalovirus (HCMV) | HFF cells, HCMV-luciferase reporter, 72 h; hits give low values | AID 1259415, 2018 | 410,000 compounds, 4.5% hits | activity change, negative = inhibition, % at 57.5 µM; in the data active = activity change below about -60%; inconclusive = no clear call, values can overlap the other calls; inactive = above about -39%
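Cell-based, HFFs, 1000 cells/well, 16 h 37C; cpds in DMSO + HCMV-luc, MOI 1 PFU/cell; 72 h 37C; OneGlo luminescence after 5 min RT; norm. to buffer vs Salinomycin 10uM.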
HCV inh – qHTS Assay for Inhibitors of Hepatitis C Virus (HCV). Huh7.5.1 HCVcc-Cre infection, luciferase reporter, 44 h. AID 651820, 2012. 340,000 compounds, 3.4% hits. Potency, µM (top dose mostly 41.8 µM), for inactives: at the top dose activity change, negative = inhibition, most hits filed as inhibitors; note: potency is the fitted concentration of half-maximal effect
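Cells seeded at 1,000/well and cultured 4 h, then compounds added followed by HCVcc-Cre virus (~0.5 moi). After 44 h further culture, luciferase substrate was added, plates held 15 min at room temperature, and luminescence read for 15 sec.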
Lassa entry inh – qHTS for Inhibitors of binding or entry into cells for Lassa Virus. Lassa virus pseudotype entry inhibition, cell reporter. Potency, µM (highest dose often 37.9 µM), without a hit: at the top dose activity change, negative = inhibition, actives largely listed as inhibitors. 300,000 compounds, 1.2% hits; calls by dose curve; tested in HEK293 cells; note: potency is the fitted concentration of half-maximal effect; nearly all actives have a fitted effect of over 50% in size
Starred values were filed as active, the others as inactive; ? = inconclusive; / = no result shown; [ ] = remark or other dose. Rows were chosen to be rich in hits. Some 8.3% of all compounds tested hit in one or more screens of this group. Unless noted, calls come from the whole dose curve; as a rule, active = well fitted curve in the direction sought with a large enough effect; inconclusive = small, poorly fitted or top-dose-only effect, or another doubt; inactive = no such curve, though single readings can be large; an effect the other way counts as inactive or inconclusive. % is set by controls: 0 for no effect and ±100 for the full control effect.

SMILES	FMDV antiviral	Giardia FBPA inh	MARV entry inh	HCMV antiviral	HCV inh	Lassa entry inh
CN1CCN(c2cc(-c3cc(O)c4ncccc4c3)ccn2)CC1	-27%	/	/	-89*	/	/
O=C(COC(=O)c1cc(S(=O)(=O)N2CCOCC2)ccc1Cl)Nc1ccc(Cl)cn1	-15%	/	/	-11	/	/
COc1ccc(OCc2cccc(C(=O)Nc3cc(C)on3)c2)cc1	-67%	-1%	5.8µM*	113	?	?
CN(C)c1ccc(C=C2C(=O)NC(=S)NC2=O)cc1[N+](=O)[O-]	40µM*	?	27%	21	3%	12%
O=C(NNC(=O)c1cccnc1SCc1cccc([N+](=O)[O-])c1)c1ccc(F)cc1	-12%	1%	?	-92*	?	?
CCN1C(=O)c2ccccc2Sc2ccc(NC(=O)c3ccc(Cl)cc3)cc21	-16%	/	/	12	/	18%[46.1 µM]
O=S(=O)(c1ccc2ccccc2c1)N1CCN(C2CCN(Cc3ccccc3)CC2)CC1	?	?	?	-28	22µM*	?
COC(=O)c1cc2ccccc2c(-c2c(OC)c(C(=O)OC)cc3ccccc23)c1OC	-24%	?	6.5µM*	?	10µM*	?
COc1ccc(-c2cc3nc(C)c(CCC(=O)N4CCN(c5cc(C)ccc5C)CC4)c(C)n3n2)c(OC)c1	28µM*	/	-2%[46.1 µM]	2	/	13%[46.1 µM]
COc1ccc(CCNc2ncnc3c2oc2ccccc23)cc1OC	/	-21%	?	-92*	3.2µM*	?
COc1ccc(-c2nc(C(=O)NCC3CCCO3)cc3c2[nH]c2ccccc23)cc1 (centres undefined)	?	-20%	/	?	3.5µM*	/
Cc1ccccc1CN1CCc2nc(Nc3ccc4c(c3)OCCO4)ncc2C1	?	/	/	-15	/	?
CCC(=O)C(C(=O)OC)[C@H](CCc1ccccc1)NC(=O)OC (some centres undefined)	/	-4%	/	/	/	/
COCC1CCCN(c2nc(CN3CCN(C(=O)c4ccco4)CC3)nc3ccccc23)C1 (centres undefined)	3%	/	/	/	/	/
COc1cccc(-c2c(-c3cc(OC)cc(OC)c3)n(C)c3ccc(-c4ccc5cc[nH]c5c4)cc23)c1	0%	/	/	4	?	/
COc1ccc(CC(NC(C)=O)C(=O)NC2CCN(S(=O)(=O)c3ccc(NC(C)=O)cc3)CC2)cc1 (centres undefined)	32%	8%	?	-3	-7%	20%[46.1 µM]
O=C(N/N=C/c1ccc(N2CCOCC2)s1)c1ccccc1Br	-9%	-18%	?	32	16%	7%
CC12CCC(=O)N1C(C(=O)Nc1cc(C(F)(F)F)ccc1N1CCCCC1)CS2 (centres undefined)	-13%	/	?	-5	3.5µM*	6%[46.1 µM]
CCC[C@H]1[C@@H](NC(=O)Nc2ccc(Cl)cc2)CC[C@@]23CCCN2C(=O)CCC[C@@H]13	/	/	/	-14	/	/
COc1ccc(C(=O)COC(=O)c2cc(-c3cccs3)nc3ccccc23)cc1	62%	/	1%[46.1 µM]	11	/	11µM*
CC(=O)N1c2ccc(S(=O)(=O)N3CCCC(C(=O)Nc4ccc(F)cc4)C3)cc2CC1C (centres undefined)	?	-5%	/	-68*	?	/
CS(=O)(=O)Nc1cccc(-c2nccc(-n3ccnc3)n2)c1	3%	-1%	/	/	/	/
CCCn1nc(NC(=O)c2cccs2)c2cc3ccccc3nc21	7%	/	?	2	11µM*	?
CCC1(C2CCN(Cc3cccc4ccccc34)CC2)NC(=O)N(Cc2ccc3c(c2)OCO3)C1=O (centres undefined)	-2%	/	/	/	/	/
CCCCNC(=O)CSc1nc2cc3c(cc2c(=O)n1CCCCCC(=O)NCCc1ccc(OC)c(OC)c1)OCO3	-4%	/	/	13	/	28%[46.1 µM]
CCOc1ccccc1C1CC(=O)Nc2c1c(=O)n(C)c1ncnn21 (centres undefined)	-3%	/	-1%[46.1 µM]	-8	/	13%[46.1 µM]

Screens from PubChem.
